Experimental data taken from PubChem BioAssay AID1159580 (chemical genetic matrix, 2015).
“And” between values parts separate entries of the source, which are not always exact repeats. Equal entries are not always repeated. The campaign covered roughly 5,500 compounds. About 2,000 (36%) were called active. About 18% were inconclusive and are not listed. Cut-off read from the data, not from the text of the source: active = normalized growth mostly below about 0.91 (no sharp cut-off); inconclusive = no clear call, values can overlap the other calls; inactive = mostly above about 0.92. This is one part of the list.

Assay: chemical genetic growth profiling, strain panel (AID 1159580);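 note: tested at 20 µM; growth read once vehicle control cultures reached saturation at 30 °C; 1 = growth at the plate median or of vehicle wells; lower values mean less growth of the strain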
Conditions: growth OD

Measured: normalized growth

CCN(CC)CCOC(=O)c1ccc(N)cc1
inactive: S. cerevisiae deletion strains, locus YJR075W, strain HOC1, active compounds read low 1.07 | S. cerevisiae deletion strains, locus YKL009W, strain mrt4, active compounds read low 0.978 | S. cerevisiae deletion strains, locus YKL068W, active compounds read low 0.987 | S. cerevisiae deletion strains, locus YKL085W, strain MDH1 (second series), active compounds read low 0.981 | S. cerevisiae deletion strains, locus YKL085W, strain MDH1, active compounds read low 0.981 | S. cerevisiae deletion strains, locus YKL160W, strain elf1, active compounds read low 1.01 | S. cerevisiae deletion strains, locus YKL190W, strain CNB1, active compounds read low 1.01 | S. cerevisiae deletion strains, locus YKR001C, strain vps1, active compounds read low 0.986 | S. cerevisiae deletion strains, locus YKR026C, strain gcn3, active compounds read low 0.99 | S. cerevisiae deletion strains, locus YKR091W, strain srl3, active compounds read low 0.988 | S. cerevisiae deletion strains, locus YLL001W, strain dnm1, active compounds read low 1.02 | S. cerevisiae deletion strains, locus YLL026W, active compounds read low 1 | S. cerevisiae deletion strains, locus YLL041C, strain sdh2, active compounds read low 0.987 | S. cerevisiae deletion strains, locus YLR027C, strain aat2, active compounds read low 0.994 | S. cerevisiae deletion strains, locus YLR039C, strain RIC1, active compounds read low 1.03 | S. cerevisiae deletion strains, locus YLR058C, strain SHM2, active compounds read low 1.01 | S. cerevisiae deletion strains, locus YLR102C, strain apc9, active compounds read low 0.986 | S. cerevisiae deletion strains, locus YLR113W, strain HOG1, active compounds read low 1.02 | S. cerevisiae deletion strains, locus YLR221C, strain rsa3, active compounds read low 0.958 | S. cerevisiae deletion strains, locus YLR258W, strain gsy2, active compounds read low 0.975 | S. cerevisiae deletion strains, locus YLR262C, strain YPT6 (second series), active compounds read low 0.991 | S. cerevisiae deletion strains, locus YLR262C, strain YPT6, active compounds read low 1.04 | S. cerevisiae deletion strains, locus YLR268W, strain sec22, active compounds read low 0.959 | S. cerevisiae deletion strains, locus YLR320W, strain mms22, active compounds read low 0.969 | S. cerevisiae deletion strains, locus YLR330W, strain CHS5, active compounds read low 1.01 | S. cerevisiae deletion strains, locus YLR342W, strain FKS1 (second series), active compounds read low 1 | S. cerevisiae deletion strains, locus YLR342W, strain FKS1, active compounds read low 1.02 | S. cerevisiae deletion strains, locus YLR357W, strain rsc2, active compounds read low 0.955 | S. cerevisiae deletion strains, locus YLR370C, strain arc18, active compounds read low 1.01 | S. cerevisiae deletion strains, locus YLR371W, strain rom2, active compounds read low 0.992 | S. cerevisiae deletion strains, locus YLR384C, strain iki3, active compounds read low 0.991 | S. cerevisiae deletion strains, locus YLR418C, strain cdc73, active compounds read low 0.975 | S. cerevisiae deletion strains, locus YML016C, strain PPZ1, active compounds read low 1.01 | S. cerevisiae deletion strains, locus YML032C, strain rad52, active compounds read low 0.99 | S. cerevisiae deletion strains, locus YML120C, strain ndi1, active compounds read low 0.989 | S. cerevisiae deletion strains, locus YML124C, strain tub3, active compounds read low 0.995 | S. cerevisiae deletion strains, locus YMR058W, strain fet3, active compounds read low 0.983 | S. cerevisiae deletion strains, locus YMR078C, strain ctf18, active compounds read low 0.992 | S. cerevisiae deletion strains, locus YMR125W, strain sto1, active compounds read low 0.962 | S. cerevisiae deletion strains, locus YMR129W, active compounds read low 0.982 | S. cerevisiae deletion strains, locus YMR205C, strain PFK2, active compounds read low 1 | S. cerevisiae deletion strains, locus YMR223W, strain ubp8, active compounds read low 0.997 | S. cerevisiae deletion strains, locus YMR231W, strain pep5, active compounds read low 0.997 | S. cerevisiae deletion strains, locus YMR263W, strain SAP30, active compounds read low 1.01 and 0.982 | S. cerevisiae deletion strains, locus YMR307W, strain GAS1, active compounds read low 0.975 and 0.992 | S. cerevisiae deletion strains, locus YNL067W, strain RPL9B, active compounds read low 1.01 | S. cerevisiae deletion strains, locus YNL071W, strain lat1, active compounds read low 0.966 | S. cerevisiae deletion strains, locus YNL128W, strain TEP1, active compounds read low 1.01 | S. cerevisiae deletion strains, locus YNL153C, strain GIM3, active compounds read low 1.01 and 0.998 | S. cerevisiae deletion strains, locus YNL175C, strain NOP13, active compounds read low 0.991 | S. cerevisiae deletion strains, locus YNL183C, strain NPR1, active compounds read low 1 | S. cerevisiae deletion strains, locus YNL197C, strain WHI3, active compounds read low 0.986 | S. cerevisiae deletion strains, locus YNL209W, strain ssb2, active compounds read low 0.975 | S. cerevisiae deletion strains, locus YNL224C, strain SQS1, active compounds read low 0.998 | S. cerevisiae deletion strains, locus YNL233W, strain BNI4, active compounds read low 1.01 | S. cerevisiae deletion strains, locus YNL248C, strain rpa49, active compounds read low 0.938 | S. cerevisiae deletion strains, locus YNL250W, strain rad50, active compounds read low 0.986 | S. cerevisiae deletion strains, locus YNL271C, strain bni1, active compounds read low 0.985 | S. cerevisiae deletion strains, locus YNL298W, strain CLA4, active compounds read low 0.99 | S. cerevisiae deletion strains, locus YNL307C, strain MCK1, active compounds read low 0.986 | S. cerevisiae deletion strains, locus YNL322C, strain KRE1 (second series), active compounds read low 0.986 | S. cerevisiae deletion strains, locus YNL322C, strain KRE1, active compounds read low 1 and 0.981 | S. cerevisiae deletion strains, locus YNR049C, strain mso1, active compounds read low 0.975 | S. cerevisiae deletion strains, locus YNR052C, strain pop2, active compounds read low 0.988 | S. cerevisiae deletion strains, locus YOL006C, strain TOP1, active compounds read low 1.04 | S. cerevisiae deletion strains, locus YOL012C, strain htz1 0.92 | S. cerevisiae deletion strains, locus YOL147C, strain pex11, active compounds read low 0.988 | S. cerevisiae deletion strains, locus YOR001W, strain rrp6, active compounds read low 1.01 | S. cerevisiae deletion strains, locus YOR061W, strain CKA2, active compounds read low 1.01 | S. cerevisiae deletion strains, locus YOR069W, strain VPS5, active compounds read low 1.01 | S. cerevisiae deletion strains, locus YOR070C, strain gyp1, active compounds read low 0.996 | S. cerevisiae deletion strains, locus YOR080W, strain dia2, active compounds read low 0.996 | S. cerevisiae deletion strains, locus YOR083W, strain WHI5 (second series), active compounds read low 0.979 | S. cerevisiae deletion strains, locus YOR083W, strain WHI5, active compounds read low 1 | S. cerevisiae deletion strains, locus YOR106W, strain vam3, active compounds read low 1.02 | S. cerevisiae deletion strains, locus YOR136W, strain idh2, active compounds read low 0.996 | S. cerevisiae deletion strains, locus YOR144C, strain elg1, active compounds read low 0.994 | S. cerevisiae deletion strains, locus YOR184W, strain ser1, active compounds read low 0.991 | S. cerevisiae deletion strains, locus YOR231W, strain MKK1, active compounds read low 1.02 | S. cerevisiae deletion strains, locus YOR265W, strain rbl2, active compounds read low 0.985 | S. cerevisiae deletion strains, locus YOR270C, strain vph1, active compounds read low 0.983 | S. cerevisiae deletion strains, locus YOR290C, strain snf2, active compounds read low 0.946 | S. cerevisiae deletion strains, locus YOR316C, strain cot1, active compounds read low 0.992 | S. cerevisiae deletion strains, locus YPL051W, strain arl3, active compounds read low 0.997 | S. cerevisiae deletion strains, locus YPL055C, strain LGE1, active compounds read low 1.03 | S. cerevisiae deletion strains, locus YPL078C, strain atp4, active compounds read low 1.02 | S. cerevisiae deletion strains, locus YPL106C, strain sse1, active compounds read low 0.929 | S. cerevisiae deletion strains, locus YPL240C, strain hsp82, active compounds read low 0.991 | S. cerevisiae deletion strains, locus YPL241C, strain CIN2, active compounds read low 0.993 | S. cerevisiae deletion strains, locus YPL256C, strain CLN2, active compounds read low 1.04 | S. cerevisiae deletion strains, locus YPR119W, strain clb2, active compounds read low 0.986 | S. cerevisiae deletion strains, locus YPR141C, strain kar3, active compounds read low 0.989 | S. cerevisiae deletion strains, locus YPR163C, strain tif3, active compounds read low 0.994 | S. cerevisiae deletion strains, locus YPR167C, strain met16, active compounds read low 0.991 | S. cerevisiae deletion strains, strain wtn01, active compounds read low 0.996 | S. cerevisiae strains, strain wild type, active compounds read low 1.01
